# In PubChem BioAssay (Tox21):
# Values joined by “and” are separate entries in the source; they are usually repeats but may differ in a detail not shown here. Identical values can stand only once. Inconclusive results are not listed. Where a call stands in place of a potency, no number is given. The source holds several records for some structures; these can differ, active in one and inactive in another. Active and inactive are the calls of the source. Unless noted, the call rests on the fitted dose curve; in most records, active means well fitted curve in the direction sought with a large enough effect in the repeat runs; inconclusive means weak or mixed curves; inactive means no such curve, though single readings can be large; an effect the other way counts as inactive or inconclusive.
# How the values were obtained:
# [1] = qHTS assay to identify small molecule agonists of the peroxisome proliferator-activated receptor delta (PPARd) signaling pathway - cell viability counter screen (AID 743211); further: nearly all actives have a fitted effect of over 55% in size; further: potency means the concentration at half of the fitted maximal effect
# Summary of the method: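 Read-out: CellTiter-Glo luminescence, 30 min RT, measured in the same wells as the beta-lactamase reporter. Cells: GeneBLAzer PPAR delta UAS-bla HEK293H, 3000 cells/well, compound exposure 17 h at 37C.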
# [2] = molecular target: Peroxisome proliferator-activated receptor delta (Homo sapiens) (UniProt Q03181); test: qHTS assay to identify small molecule agonists of the peroxisome proliferator-activated receptor delta (PPARd) signaling pathway (AID 743212; calls by dose curve)
# Chain of Peroxisome proliferator-activated receptor delta (Homo sapiens) (Q03181 whole entry, looked up): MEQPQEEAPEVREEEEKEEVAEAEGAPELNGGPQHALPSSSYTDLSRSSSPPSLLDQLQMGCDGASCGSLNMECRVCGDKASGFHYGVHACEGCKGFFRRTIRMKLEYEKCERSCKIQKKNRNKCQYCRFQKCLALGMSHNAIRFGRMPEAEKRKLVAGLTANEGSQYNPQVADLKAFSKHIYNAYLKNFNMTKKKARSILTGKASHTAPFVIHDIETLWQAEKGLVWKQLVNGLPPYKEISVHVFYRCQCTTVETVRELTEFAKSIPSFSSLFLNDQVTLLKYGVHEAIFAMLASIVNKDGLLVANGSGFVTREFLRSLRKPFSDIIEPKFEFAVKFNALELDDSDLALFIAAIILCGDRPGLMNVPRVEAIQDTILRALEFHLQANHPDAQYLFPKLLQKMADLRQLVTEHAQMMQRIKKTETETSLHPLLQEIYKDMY
# Summary of the method: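 Quantitative high-throughput agonist screen in a HEK293H beta-lactamase reporter line under UAS control. Compounds in DMSO, at 37 C. Fluorescence read after 2 h with FRET substrate at room temperature.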
# [3] = qHTS assay to identify small molecule antagonists of the peroxisome proliferator-activated receptor delta (PPARd) signaling pathway - cell viability counter screen (AID 743213); further: nearly all actives have a fitted effect of over 50% in size; further: potency means the concentration at half of the fitted maximal effect
# Summary of the method: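 PPARd-bla HEK293H cells were treated with compounds plus agonist L165041 (300 nM final) for 17 h at 37 C. Viability was then read in the same wells by CellTiter-Glo luminescence after 30 min at room temperature.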
# [4] = molecular target: Peroxisome proliferator-activated receptor delta (Homo sapiens) (UniProt Q03181); test: qHTS assay to identify small molecule antagonists of the peroxisome proliferator-activated receptor delta (PPARd) signaling pathway (AID 743215; active means well fitted inhibition curve with a large enough effect in the signal ratio in the repeat runs, not every such curve was filed as active; the % refers to the signal ratio;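 further: cells stimulated with agonist L165041 at 300 nM final during compound exposure; series mostly up to about 62 µM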)
# Summary of the method: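 PPARd-bla HEK293H cells (UAS-bla reporter) preincubated 5 h, then given compound plus 300 nM final L165041 agonist for 17 h at 37 C. Beta-lactamase activity read by LiveBLAzer B/G FRET substrate fluorescence after 2 h at room temperature.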
# [5] = molecular target: Bile acid receptor (Homo sapiens) (UniProt Q96RI1); test: qHTS assay to identify small molecule antagonists of the farnesoid-X-receptor (FXR) signaling pathway (AID 743217; active means well fitted inhibition curve with a large enough effect in the signal ratio in the repeat runs, not every such curve was filed as active; the % refers to the signal ratio)
# Chain of Bile acid receptor (Homo sapiens) (Q96RI1 whole entry, looked up): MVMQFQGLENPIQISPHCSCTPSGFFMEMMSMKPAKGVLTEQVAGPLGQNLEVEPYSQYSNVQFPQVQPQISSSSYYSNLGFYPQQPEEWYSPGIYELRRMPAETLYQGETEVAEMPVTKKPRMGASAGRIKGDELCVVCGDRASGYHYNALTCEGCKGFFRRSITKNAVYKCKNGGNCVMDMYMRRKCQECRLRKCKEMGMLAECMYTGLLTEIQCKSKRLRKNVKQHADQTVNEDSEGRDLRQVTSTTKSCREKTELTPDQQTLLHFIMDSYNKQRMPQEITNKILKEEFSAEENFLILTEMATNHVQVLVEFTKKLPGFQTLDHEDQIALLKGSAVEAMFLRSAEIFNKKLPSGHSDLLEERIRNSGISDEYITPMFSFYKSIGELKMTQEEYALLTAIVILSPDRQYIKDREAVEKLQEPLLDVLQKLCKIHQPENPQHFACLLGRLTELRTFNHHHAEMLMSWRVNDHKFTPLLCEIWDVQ
# Summary of the method: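 FXR-UAS-bla HEK 293T cells (beta-lactamase reporter) given compound plus chenodeoxycholic acid (50 uM final), 16 h at 37C. LiveBLAzer B/G FRET substrate added for 2 h at room temperature; fluorescence read.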
# [6] = qHTS assay to identify small molecule agonists of the farnesoid-X-receptor (FXR) signaling pathway - cell viability counter screen (AID 743218); further: nearly all actives have a fitted effect of over 45% in size; further: potency means the concentration at half of the fitted maximal effect
# Summary of the method: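 FXR-UAS-bla HEK 293T cells exposed to compounds for 16 h at 37C. Cytotoxicity read in the same wells by CellTiter-Glo luminescence after 30 min at room temperature, following the beta-lactamase FRET read.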
# [7] = molecular target: Bile acid receptor (Homo sapiens) (UniProt Q96RI1); test: qHTS assay to identify small molecule agonists of the farnesoid-X-receptor (FXR) signaling pathway (AID 743220; active means well fitted activation curve with a large enough effect in the signal ratio in the repeat runs, not every such curve was filed as active; the % refers to the signal ratio)
# Summary of the method: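 Beta-lactamase reporter under UAS control in GeneBLAzer FXR HEK 293T cells (5000/well) measured with LiveBLAzer FRET substrate after 2 h at room temperature. Compound exposure lasted 16 h at 37C.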
# [8] = qHTS assay to identify small molecule antagonists of the farnesoid-X-receptor (FXR) signaling pathway - cell viability counter screen (AID 743221; active means well fitted cell-killing curve with a large enough effect in the repeat runs, not every such curve was filed as active; further: nearly all actives have a fitted effect of over 50% in size)
# Summary of the method: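 HEK 293T FXR-bla cells, 5 h pre-incubation; compound + CDCA 50 uM final, 16 h, 37 C; beta-lactamase FRET read first, then CellTiter-Glo luminescence, 30 min RT.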
# [9] = molecular target: Vitamin D3 receptor (Homo sapiens) (UniProt P11473); test: qHTS assay to identify small molecule agonists of the vitamin D receptor (VDR) signaling pathway (AID 743222; calls by dose curve)
# Chain of Vitamin D3 receptor (Homo sapiens) (P11473 whole entry, looked up): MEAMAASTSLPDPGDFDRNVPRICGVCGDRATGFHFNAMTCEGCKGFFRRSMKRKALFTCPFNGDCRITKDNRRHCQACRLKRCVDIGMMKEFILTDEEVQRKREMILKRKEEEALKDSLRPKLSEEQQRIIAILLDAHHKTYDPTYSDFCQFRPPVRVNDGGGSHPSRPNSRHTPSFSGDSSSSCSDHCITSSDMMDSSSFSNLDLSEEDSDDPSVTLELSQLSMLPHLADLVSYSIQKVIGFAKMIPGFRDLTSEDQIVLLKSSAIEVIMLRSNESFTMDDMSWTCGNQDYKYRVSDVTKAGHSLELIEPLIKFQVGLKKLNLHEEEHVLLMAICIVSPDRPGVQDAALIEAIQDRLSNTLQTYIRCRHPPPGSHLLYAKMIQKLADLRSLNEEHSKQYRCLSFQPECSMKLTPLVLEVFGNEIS
# Summary of the method: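 VDR-bla cells plated 4 h at 37 C, then exposed to compounds for 16 h at 37 C. Beta-lactamase reporter activity measured by fluorescence after 2 h room-temperature loading with LiveBLAzer B/G FRET substrate.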
# [10] = molecular target: Vitamin D3 receptor (Homo sapiens) (UniProt P11473); test: qHTS assay to identify small molecule antagonists of the vitamin D receptor (VDR) signaling pathway (AID 743223; active means well fitted inhibition curve with a large enough effect in the signal ratio in the repeat runs, not every such curve was filed as active; the % refers to the signal ratio)
# Summary of the method: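 Beta-lactamase reporter read-out: FRET substrate fluorescence after 2 h at room temperature, following 16 h exposure of VDR-bla cells to test compound plus 3 nM (final) 1alpha,25-dihydroxyvitamin D3 agonist at 37C.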
smiles,measurement,setting,value
COc1ccc(COC(C)=O)cc1,Potency,[1],inactive
same,Potency,[2],inactive
same,Potency,[3],inactive
same,Potency,[4],inactive
same,Potency,[5],inactive
same,Potency,[6],inactive
same,Potency,[7],inactive
same,Potency,[8],inactive
same,Potency,[9],inactive
same,Potency,[10],inactive
CC(=O)O[C@]1(C(C)=O)CC[C@H]2[C@@H]3C[C@H](C)C4=CC(=O)CC[C@]4(C)[C@H]3CC[C@@]21C,Potency,[1],inactive
same,Potency,[2],inactive
same,Potency,[3],inactive
same,Potency,[4],inactive
same,Potency,[5],inactive
same,Potency,[7],inactive
same,Potency,[8],inactive
same,Potency,[10],inactive
CCN(CC)C(=O)Nc1ccc(OCC(O)CNC(C)(C)C)c(C(C)=O)c1 (centres undefined),Potency,[1],inactive
same,Potency,[2],inactive
same,Potency,[3],inactive
same,Potency,[4],inactive
same,Potency,[6],inactive
same,Potency,[8],inactive
BrC1CCC(Br)C(Br)CCC(Br)C(Br)CCC1Br (centres undefined),Potency,[1],26.1 µM (active)
same,Potency,[2],inactive
same,Potency,[3],10.4 µM (active)
same,Potency,[4],inactive
same,Potency,[6],inactive and 20.8 µM (active)
same,Potency,[7],inactive
same,Potency,[8],inactive
same,Potency,[9],inactive
same,Potency,[10],inactive
O=C(O)c1cccc(C(=O)O)c1,Potency,[1],inactive
same,Potency,[2],inactive
same,Potency,[3],inactive
same,Potency,[4],inactive
same,Potency,[5],inactive
same,Potency,[6],inactive
same,Potency,[7],inactive
same,Potency,[8],inactive
C=C(C)C1CC=C(C)C(OC(C)=O)C1 (centres undefined),Potency,[1],inactive
same,Potency,[2],inactive
same,Potency,[3],inactive
same,Potency,[4],inactive
same,Potency,[5],inactive
same,Potency,[6],inactive
same,Potency,[7],inactive
same,Potency,[8],inactive
same,Potency,[9],inactive
same,Potency,[10],inactive
CCC(=O)/C=C/C1C(C)=CCCC1(C)C (centres undefined),Potency,[1],inactive
same,Potency,[2],inactive
same,Potency,[3],inactive
same,Potency,[4],inactive
same,Potency,[5],inactive
same,Potency,[6],inactive
same,Potency,[7],inactive
same,Potency,[8],inactive
same,Potency,[9],inactive
same,Potency,[10],inactive
Cc1ccnc2c1NC(=O)c1cccnc1N2C1CC1,Potency,[1],inactive
same,Potency,[2],inactive
same,Potency,[3],inactive
same,Potency,[4],inactive
same,Potency,[5],inactive
same,Potency,[7],inactive
same,Potency,[8],inactive
same,Potency,[9],inactive
same,Potency,[10],inactive
CCOc1ccccc1C(N)=O,Potency,[1],inactive
same,Potency,[2],inactive
same,Potency,[3],inactive
same,Potency,[4],inactive
same,Potency,[5],inactive
same,Potency,[6],inactive
same,Potency,[7],inactive
same,Potency,[8],inactive
same,Potency,[9],inactive
same,Potency,[10],inactive
CCCOC(=O)c1cc(O)c(O)c(O)c1,Potency,[1],inactive
same,Potency,[2],inactive
same,Potency,[3],inactive
same,Potency,[4],inactive
same,Potency,[6],inactive
same,Potency,[7],inactive
same,Potency,[8],inactive
same,Potency,[9],inactive
same,Potency,[10],inactive
Cc1cc(C(C)(C)C)c(O)c(C(C)(C)C)c1,Potency,[1],43.8 µM (active) and inactive
same,Potency,[2],inactive
same,Potency,[3],inactive
same,Potency,[4],inactive
same,Potency,[5],inactive
same,Potency,[6],inactive
same,Potency,[7],inactive
same,Potency,[8],inactive
NC(Cc1ccc(Cl)cc1)C(=O)O (centres undefined),"activity change, negative = cytotoxicity",[1],4.79% [at 0.55 µM] (inactive)
same,activation,[2],2.85% [at 0.55 µM] (inactive)
same,"viability change, negative = cytotoxic",[3],1.71% [at 0.575 µM] (inactive)
same,"ratio activity, negative = inhibition",[4],5.74% [at 0.575 µM] (inactive)
same,"activity change, negative = inhibition",[5],10.5% [at 0.55 µM] (inactive)
same,activation,[7],2.17% [at 0.55 µM] (inactive)
same,"activity change, negative = cytotoxicity",[8],5.76% [at 0.55 µM] (inactive)
same,activation,[9],0.21% [at 0.554 µM] (inactive)
same,"activity change, negative = inhibition",[10],-2.76% [at 0.628 µM] (inactive)
O=C(O)c1cn(-c2ccc(F)cc2)c2cc(N3CCNCC3)c(F)cc2c1=O,Potency,[1],inactive
same,Potency,[2],inactive
same,Potency,[3],inactive
same,Potency,[4],inactive
same,Potency,[6],inactive
same,Potency,[8],inactive
CC(=O)N[C@@H](CS)C(=O)O,Potency,[1],inactive
same,Potency,[2],inactive
same,Potency,[3],inactive
same,Potency,[4],inactive
same,Potency,[5],inactive
same,Potency,[6],inactive
same,Potency,[7],inactive
same,Potency,[8],inactive
same,Potency,[9],inactive
same,Potency,[10],inactive
CCn1c2ccccc2c2cc(N)ccc21,Potency,[1],inactive
same,Potency,[2],inactive
same,Potency,[3],inactive
same,Potency,[4],inactive
same,Potency,[6],inactive
same,Potency,[8],inactive
OCCN1CCNCC1,Potency,[1],inactive
same,Potency,[2],inactive
same,Potency,[3],inactive
same,Potency,[4],inactive
same,Potency,[5],inactive
same,Potency,[6],inactive
same,Potency,[7],inactive
same,Potency,[8],inactive
same,Potency,[9],inactive
same,Potency,[10],inactive
CC1COc2c(N3CCN(C)CC3)c(F)cc3c(=O)c(C(=O)O)cn1c23 (centres undefined),Potency,[1],inactive
same,Potency,[2],inactive
same,Potency,[3],inactive
same,Potency,[4],inactive
same,Potency,[5],inactive
same,Potency,[7],inactive
same,Potency,[8],inactive
same,Potency,[9],inactive
same,Potency,[10],inactive
CCc1cc(C(C)(C)C)c(O)c(C(C)(C)C)c1,Potency,[1],inactive
same,Potency,[2],inactive
same,Potency,[3],inactive
same,Potency,[4],inactive
same,Potency,[5],inactive
same,Potency,[6],inactive
same,Potency,[7],inactive
same,Potency,[8],inactive
same,Potency,[9],inactive
same,Potency,[10],inactive
CC(=O)C1=C(C)[C@@H]2C[C@@]3(C1)[C@H](C)CC[C@H]3C2(C)C,Potency,[1],inactive
same,Potency,[2],inactive
same,Potency,[3],inactive
same,Potency,[4],inactive
same,Potency,[5],inactive
same,Potency,[7],inactive
same,Potency,[8],inactive
same,Potency,[9],inactive
same,Potency,[10],inactive
CC(=O)CC(=O)Nc1ccc2[nH]c(=O)[nH]c2c1,Potency,[1],inactive
same,Potency,[2],inactive
same,Potency,[3],inactive
same,Potency,[4],inactive
same,Potency,[5],inactive
same,Potency,[6],inactive
same,Potency,[7],inactive
same,Potency,[8],inactive
CC(=O)OCCOCCOCCOC(C)=O,Potency,[1],inactive
same,Potency,[2],inactive
same,Potency,[3],inactive
same,Potency,[4],inactive
same,Potency,[5],inactive
same,Potency,[6],inactive
same,Potency,[7],inactive
same,Potency,[8],inactive
same,Potency,[9],inactive
same,Potency,[10],inactive
